Paper PMC4336329 (PLoS ONE, 2015)
Among all 310,000 compounds or so, about 14,000 (4.5%) showed an effect of 50% or more. The effect is printed as a negative number. The entries come from a sample that favours strong results as a whole.

molecular target: human ether-à-go-go-related gene (hERG) potassium channel (human, UniProt Q12809); assay: primary screen, population patch clamp on CHO cells stably expressing hERG; higher = less effect of the substance
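Further: peak tail current of the secondary pulse compared with the same well before compound.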

Sequence of human ether-à-go-go-related gene (hERG) potassium channel (Q12809 whole entry, looked up): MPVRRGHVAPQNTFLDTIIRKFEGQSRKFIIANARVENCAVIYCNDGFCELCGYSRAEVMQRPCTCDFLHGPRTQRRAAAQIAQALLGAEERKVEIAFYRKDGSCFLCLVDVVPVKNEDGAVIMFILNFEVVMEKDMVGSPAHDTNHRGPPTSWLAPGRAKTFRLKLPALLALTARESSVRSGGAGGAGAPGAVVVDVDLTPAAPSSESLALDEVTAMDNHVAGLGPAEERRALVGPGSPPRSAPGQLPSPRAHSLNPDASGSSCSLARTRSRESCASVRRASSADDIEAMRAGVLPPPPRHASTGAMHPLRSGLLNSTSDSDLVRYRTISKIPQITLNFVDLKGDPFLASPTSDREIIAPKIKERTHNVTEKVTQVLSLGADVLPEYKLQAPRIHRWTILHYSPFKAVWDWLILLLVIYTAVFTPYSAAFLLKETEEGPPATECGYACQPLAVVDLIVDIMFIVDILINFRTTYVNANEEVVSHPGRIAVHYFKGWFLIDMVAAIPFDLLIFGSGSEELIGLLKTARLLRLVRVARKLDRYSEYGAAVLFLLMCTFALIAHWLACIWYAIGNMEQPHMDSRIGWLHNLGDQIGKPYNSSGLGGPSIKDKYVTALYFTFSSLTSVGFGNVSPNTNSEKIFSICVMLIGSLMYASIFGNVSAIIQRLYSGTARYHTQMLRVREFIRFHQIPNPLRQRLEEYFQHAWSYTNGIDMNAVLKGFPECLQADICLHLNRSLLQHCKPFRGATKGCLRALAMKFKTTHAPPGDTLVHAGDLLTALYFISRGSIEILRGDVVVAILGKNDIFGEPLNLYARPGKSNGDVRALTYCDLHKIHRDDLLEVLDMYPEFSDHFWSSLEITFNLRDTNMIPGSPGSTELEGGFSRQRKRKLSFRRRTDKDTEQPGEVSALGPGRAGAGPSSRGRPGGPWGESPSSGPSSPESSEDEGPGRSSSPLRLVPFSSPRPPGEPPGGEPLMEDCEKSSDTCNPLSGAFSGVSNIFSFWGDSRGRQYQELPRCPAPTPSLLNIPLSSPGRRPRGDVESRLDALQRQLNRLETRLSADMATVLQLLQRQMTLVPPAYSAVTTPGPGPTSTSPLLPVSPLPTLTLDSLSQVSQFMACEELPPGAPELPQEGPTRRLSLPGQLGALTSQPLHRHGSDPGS

| SMILES | hERG current change (%, negative = inhibition) at 10uM [%] |
| --- | --- |
| O=C(CN1CCOCC1)Nc1cc([N+](=O)[O-])ccc1Cl | -17 |
| O=S(NC1CCCCC1)C12CC3CC(CC(C3)C1)C2 (centres unmarked) | -12.4 |
| Cc1cc(=O)oc2c(C)c(OCC(=O)N3CCN(c4ccccc4)CC3)ccc12 | -24.8 |
| COc1cc(CN2CCN(C(=O)c3ccccc3F)CC2)cc(OC)c1OC.O=C(O)C(=O)O | 6.56 |
| COc1cc(NC(=O)CN2CCN(c3ccccc3F)CC2)c(C)cc1[N+](=O)[O-] | 28.2 |
| COc1ccc(-c2cc(C(=O)NC3CCCC3)c3ccccc3n2)cc1 | -21.6 |
| COc1ccc(OC)c(CNc2ccc3c(c2)CCC3)c1 | 20.4 |
| S=C(NCc1ccc(Cl)cc1Cl)Nc1ccccc1 | 10.1 |
| CCOC(=O)C1(CCCc2ccccc2)CCN(C(=O)CCn2cncn2)CC1 | -56.4 |
| O=C(NCC1CCN(Cc2ccc(F)cc2)CC1)Nc1cc(F)ccc1F | -65.1 |
| CCOC(=O)C1CCN(C(=S)NC2CCCC2)CC1 | 0.997 |
| CCOC(=O)c1cccc(NC(=O)CSc2nnc(-c3ccncc3)n2CCCOC)c1 | -50.4 |
| COc1cc(OC)cc(C(=O)NC2CCCN(Cc3ccc(Cl)cc3)C2)c1 (centres unmarked) | -37.1 |
| COC(=O)C1CCN(C(=O)Nc2ccccc2)CC1 | 24.3 |
| CC1(C)C2CC=C(/C=N/NC(=O)c3ccccc3Br)C1C2 (centres unmarked) | -2.58 |
| O=C(C1CCN(c2ncnc3c2nc2n3CCCCC2)CC1)N1CCN(c2ccccc2F)CC1 | -33.1 |
| O=C(COC(=O)c1ccc2ncsc2c1)Nc1cccc(Cl)c1 | 2.07 |
| O=c1[nH]c(=S)n(C2CC2)c(O)c1C=Nc1cccc(C(F)(F)F)c1 | 12.8 |
| CCOc1ccc(C(=O)Nc2ccccc2CC)cc1[N+](=O)[O-] | -21.9 |
| CC(C)C[C@@H](CO)N1CCN(C)CCC1=O | -4.26 |
| CC1C(=O)CC(c2ccccc2)NC1c1ccccc1 (centres unmarked) | -7.08 |
| COc1ccccc1N1CCN(c2nc(C)nc3c2oc2ccccc23)CC1.Cl | -1.5 |

| SMILES | hERG current change (%, negative = inhibition) at 10uM [%] |
| --- | --- |
| O=C(NCCN1CCOCC1)C(=O)NCc1ccco1 | 19.5 |
| CSCCCN1CCC(n2nccc2NC(=O)CCCc2ccccc2)CC1 | -62.5 |
| O=C(Nc1nc(-c2ccc(F)cc2)cs1)C1CCCO1 (centres unmarked) | -6.67 |
| CCC(Sc1nccn1C)C(=O)Nc1ccc(Cl)cn1 (centres unmarked) | 5.78 |
| O=[N+]([O-])c1cc2c(c(CSc3nnc4ccccn34)c1)OCOC2 | -12.4 |
| c1ccc(NC2=NCCN2CCCC2CCCCC2)cc1 | -47.6 |
| COc1ccc(CN2CCN(C(=O)CC(C)C)CC2)cc1Br | -4.54 |
| Cn1c(SCC(=O)NNC(=O)Cc2ccccc2)nc2ccccc2c1=O | 11.7 |
| COc1ccc(-n2cc(CNCC3CC(=O)N(C4CC4)C3)c(-c3ccccc3Cl)n2)cc1 (centres unmarked) | -13.4 |
| COc1ccc(/C=C(/NC(=O)c2ccccc2)C(=O)NCc2ccncc2)cc1 | -44.5 |
| COc1ccc(-c2csc(N(CCCN(C)C)C(=O)c3ccccc3F)n2)cc1.Cl | -35.3 |
| Cc1ccccc1C(=O)Nc1ccnn1C1CCN(Cc2cnn(C(C)C)c2)CC1 | -72.3 |
| Cc1ccc(S(=O)(=O)Nc2c(C(=O)O)[nH]c3ccccc23)c(C)c1 | 8.39 |
| O=C(CSc1nccc(=O)[nH]1)Nc1cccc(S(=O)(=O)N2CCOCC2)c1 | 4.22 |
| Cc1cccc(OCC(=O)OCC(=O)N2CCN(C(=O)c3ccco3)CC2)c1C | -31.8 |
| O=C(CN1CCN(C(=O)c2cccc(S(=O)(=O)N3CCCC3)c2)CC1)Nc1ccccc1Cl | -66.8 |
| CCOC(=O)Cc1csc(NC(=O)CSc2nnc(-c3ccncc3)n2Cc2ccco2)n1 | -5.63 |
| Cc1ccc(NS(=O)(=O)c2ccc(Cl)c(C(=O)Nc3ccccc3-c3nc4ccccc4[nH]3)c2)cc1C | 17.2 |
| COc1ccccc1C(=O)C1CCCN(C(=O)C2CCCC2)C1 (centres unmarked) | -6.06 |
| Cn1c(=O)c2c(nc(SCC(=O)c3cccs3)n2Cc2ccc(F)cc2)n(C)c1=O | -13.2 |
| COC(=O)c1ccc(C2Nc3ccc(/C(C)=N/NC(=O)C(OC)c4ccccc4)cc3C3C=CCC32)cc1 (centres unmarked) | -76.2 |
| CCN(CC)CCCN(Cc1cc2cc3c(cc2[nH]c1=O)OCCO3)C(=O)Nc1ccc(F)cc1 | -61.6 |

| SMILES | hERG current change (%, negative = inhibition) at 10uM [%] |
| --- | --- |
| CCCc1cc2c(cc1NC(=O)c1ccccc1F)OCO2 | -11.3 |
| COc1ccccc1-c1ccc(=O)n(CC(=O)NC2CCc3ccccc32)n1 (centres unmarked) | 5.88 |
| CC1=NN(/C(=N\c2nnc(C)s2)Nc2ccccc2)[C@H](c2ccc(C)cc2)S1 | -13.5 |
| O=C(Nc1nc2ccccc2n1CCN1CCCC1)C1CCCCC1 | -58.6 |
| CCN(CC)CCCN1CC(=O)N2[C@@H](Cc3c([nH]c4ccccc34)C2(C)C)C1=O | 1.24 |
| Cl.NC(=NCc1ccccc1)c1cccc([N+](=O)[O-])c1 | -20 |
| CCOC(=O)C1CCCN(Cc2cc(=O)oc3cc(C)ccc23)C1 (centres unmarked) | -13.6 |
| CCOC(=O)COc1ccc2c(c1)C(=O)CC1(CCN(C(C)=O)CC1)O2 | -19.7 |
| Cc1ccc(C(=O)N/C(=C\c2cn(C)c3ccccc23)C(=O)NCCCn2ccnc2)cc1 | -7.74 |
| CCNc1nc(C(=O)O)nc(N2CCOCC2)n1 | 10.7 |
| CCn1nc(C)c(CNC(=O)CC2C(=O)NCCN2Cc2ccc(C)o2)c1C (centres unmarked) | -68.4 |
| COc1ccc(-c2cc(CCCC(=O)NCCc3ccc(OC)cc3OC)no2)cc1 | 5.37 |
| CCCC(C)NC(=O)/C=C/c1cccc([N+](=O)[O-])c1 (centres unmarked) | -7.16 |
| Cn1c(=O)cc(OCCCC(=O)N2CCN(c3ccccc3)CC2)c2ccccc21 | -47.3 |
| Cc1ccc(CS(=O)Cc2ccc(C(=O)N3CCN(c4ccc(F)cc4)CC3)o2)cc1 (centres unmarked) | -52.9 |
| CC(C)NC(=O)CSc1ncccc1-c1nc2ccccc2[nH]1 | -17.1 |
| O=C(c1ccco1)N1CCN(Cc2nc(Cc3ccccc3)no2)CC1 | -8.87 |
| C=CCC1NS(=O)(=O)OC2CCCC12 (centres unmarked) | 10.6 |
| CN1C[C@H](CNC(=O)OCc2ccccc2)C[C@@H]2c3cccc4c3c(cn4C)C[C@H]21 | -61.9 |
| Cn1nc(-c2ccc(Cl)cc2)c2cc(C(=O)NC3CC3)sc21 | -1.54 |
| Cc1c(/C=N\NC(=O)C2(C)CC2(Cl)Cl)cnn1C (centres unmarked) | 5.55 |
| O=c1[nH]c2ccc(Cl)cc2c(-c2ccccc2)c1N1CCN(CCO)CC1 | -64.6 |

| SMILES | hERG current change (%, negative = inhibition) at 10uM [%] |
| --- | --- |
| CCCCNC(=O)/C(C#N)=c1\s/c(=C\c2ccccc2OC(F)F)c(=O)n1CCCOC | 22.6 |
| Cc1cccc(NC(=S)NC2CC3CCCC(C2)N3Cc2cccs2)c1C (centres unmarked) | -37.9 |
| CCCn1c(N2CCN(C(=O)/C=C/C(=O)O)CC2)nc2ccccc21 | 9.76 |
| Cc1cc(C)nc(Nc2n[nH]c(C)n2)n1 | 16.4 |
| O=C(NCCc1ccc(F)cc1)Nc1ccc([N+](=O)[O-])cc1 | -12 |
| CNCc1ccccc1Sc1ccc(OC)c(OC)c1.O=C(O)/C=C\C(=O)O | -18.3 |
| O=C1CC2(CCN(C(=O)c3ccccc3F)CC2)Oc2ccccc21 | -73.2 |
| COc1ccccc1NS(=O)(=O)c1cccc(C(=O)N2CCN(Cc3ccc4c(c3)OCO4)CC2)c1 | -61.4 |
| NC(=O)C1(N2CCCCC2)CCN(CC(=O)Nc2ccccc2-c2ccccc2)CC1 | 14.6 |
| C[C@H](NC(=O)c1ccccc1Cl)C(=O)OCC(=O)N1CCN(c2ccccc2)CC1 | -9.59 |
| CCC(C)N1C(=O)CCC1C(=O)N1CCN(c2ccc(F)cc2)CC1 (centres unmarked) | -28.3 |
| Cc1ccc(N/C(N)=N/c2nc(C)cc(N3CCCCC3)n2)c(C)c1 | -83 |
| O=C(C1CCOCC1)N1CCCC(N2CCN(c3ccc(F)cc3)CC2)C1 (centres unmarked) | -3.64 |
| CCOC(=O)C1CCCN(Cc2ccc(O)c(OC)c2)C1 (centres unmarked) | -6.59 |
| O=C(c1ccco1)N1CCN(Cc2nc(-c3cccs3)no2)CC1 | -38.1 |
| CS(=O)(=O)N(CC(=O)N1CCN(c2cccc(Cl)c2)CC1)c1cccc(F)c1 | -33.8 |
| COC(=O)c1ccc(Oc2c(C)oc3cc(OCc4cnn(-c5ccccc5)c4)ccc3c2=O)cc1 | 1.08 |
| CCN(CC)CCn1c2ccccc2c2nc(C)sc21 | -30.6 |
| Cc1c(C)n(-c2ccccc2)c2ncnc(NCCN(C)C)c12 | -4.04 |
| CS(=O)(=O)c1ccccc1C(=O)NC1CCCc2ccccc21 (centres unmarked) | 66.1 |
